Assay results taken from PubChem BioAssay (Tox21).
Records with an inconclusive call do not appear. Calls of active or inactive are those of the source. Unless noted, the call rests on the fitted dose curve; in most records, active means well fitted curve in the direction sought with a large enough effect in the repeat runs; inconclusive means weak or mixed curves; inactive means no such curve, though single readings can be large; an effect the other way counts as inactive or inconclusive.

How the values were obtained:
[1] = qHTS assay for small molecule agonists of the p53 signaling pathway (AID 651631; calls by dose curve; further: nearly all actives have a fitted effect of over 15% in size)
Summary of the method: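 HCT-116 p53RE-bla reporter line, 16 h compound treatment at 37 °C, then fluorescence after 2 h with B/G FRET substrate.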

[2] = qHTS assay for small molecules that induce genotoxicity in human embryonic kidney cells expressing luciferase-tagged ATAD5 (AID 651632); further: nearly all actives have a fitted effect of over 15% in size
Summary of the method: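 ATAD5-luc HEK293T, 2,000 cells/well; cpd or DMSO pin-transferred; 16 hr, 37C/5% CO2; Amplite 30 min RT; luminescence.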

[3] = qHTS assay for small molecule agonists of the p53 signaling pathway - cell viability (AID 651633; calls by dose curve;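 further: p53RE-bla HCT reporter cells with a stable beta-lactamase p53 reporter; series mostly up to about 83 µM; nearly all actives have a fitted effect of over 30% in size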)
Summary of the method: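 p53RE-bla cells, seeded at 4,000 per well and rested 5 h at 37 C/5% CO2, received compounds in DMSO for 16 h at 37 C. CellTiter-Glo was then added, and luminescence was read after 30 min at room temperature to gauge cytotoxicity.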

[4] = qHTS assay for small molecules that induce genotoxicity in human embryonic kidney cells expressing luciferase-tagged ATAD5 - cell viability (AID 651634; calls by dose curve; further: nearly all actives have a fitted effect of over 25% in size)
Summary of the method: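 Fluorescence from CellTiter-Fluor, reporting protease activity within live cells, served as the viability read-out. HEK293T cells carrying luciferase-tagged ATAD5 had been treated with compound for 15.5 hr at 37C.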

[5] = qHTS assay for small molecule disruptors of the mitochondrial membrane potential - cell viability (AID 720634; calls by dose curve;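 further: human HepG2 liver cancer cells; series mostly up to about 83 µM; nearly all actives have a fitted effect of over 20% in size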)
Summary of the method: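 Cells: HepG2, 2,000/well, attached overnight. Compound 1 hr, 37 C/5% CO2. +m-MPI dye, +CellTiter-Glo 30 min RT. Readout: luminescence (ATP).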

[6] = qHTS assay for small molecule disruptors of the mitochondrial membrane potential (AID 720635)
Summary of the method: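 HepG2 cells (2,000/well) attached overnight at 37C, then took compound for 1 hr at 37C, 5% CO2. Mito-MPS dye was added for 30 min; fluorescence was read at 490/535 nm (monomers) and 540/590 nm (aggregates).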

[7] = qHTS assay to test for compound auto fluorescence at 590 nm (red) in HepG2 cells (AID 720674)
Summary of the method: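 Intrinsic compound fluorescence in the red window (Ex/Em 540/590 nm) is measured in attached HepG2 cells exposed for 1 hr, DMSO vehicle as baseline, benchmarked to Rose Bengal sodium.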

[8] = qHTS assay to test for compound auto fluorescence at 535 nm (green) in HepG2 cells (AID 720675)
[9] = qHTS assay to test for compound auto fluorescence at 460 nm (blue) in HEK293 cells (AID 720678)
Summary of the method: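 After cell attachment (4-5 hr, 37C), compounds were pinned onto HEK293 monolayers in 10% dialyzed FBS medium. The blue channel (405/460 nm) was read following overnight culture. Equivalency was calculated against triamterene.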

[10] = qHTS assay to test for compound auto fluorescence at 590 nm (red) in HEK293 cells (AID 720679)
Summary of the method: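 Plates of HEK293 cells (10% dialyzed FBS) are treated with 23 nL compound or DMSO vehicle after a 4-5 hr attachment period, incubated overnight at 37C, and read for red fluorescence at 540/590nm.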
On the % scale 0 is the no-effect control and ±100 the full control effect.

O=C(NCN1CCOCC1)c1cnccn1
inactive: outcome [1] | outcome [2] | outcome [3] | Potency [4] | outcome [5] | Potency [6] | outcome [7] | outcome [8] | outcome [9] | outcome [10]

C=CCCCCCCCCC(=O)OCCCC
inactive: outcome [1] | outcome [2] | outcome [3] | Potency [4] | outcome [5] | Potency [6] | outcome [7] | outcome [8] | outcome [9] | outcome [10]

OCC1CCC(CO)CC1 (stereo not drawn)
inactive: outcome [1] | outcome [2] | outcome [3] | Potency [4] | outcome [5] | Potency [6] | outcome [7] | outcome [9]

CN(C)CCCCl
inactive: outcome [1] | outcome [2] | outcome [3] | Potency [4] | outcome [5] | Potency [6] | outcome [7] | outcome [8] | outcome [9] | outcome [10]

N#CCC(=O)NN
inactive: outcome [1] | outcome [2] | outcome [3] | Potency [4] | outcome [5] | Potency [6] | outcome [7] | outcome [8] | outcome [9] | outcome [10]

C=CCSSCCC
inactive: outcome [1] | outcome [2] | outcome [3] | Potency [4] | outcome [5] | Potency [6] | outcome [7] | outcome [8] | outcome [9]

CC(C)OC(=O)OCOP(=O)(CO[C@H](C)Cn1cnc2c(N)ncnc21)OCOC(=O)OC(C)C
inactive: outcome [1] | outcome [2] | outcome [3] | Potency [4] | outcome [5] | Potency [6] | outcome [7] | outcome [8] | outcome [9] | outcome [10]

Cn1nnc2c(C(N)=O)ncn2c1=O
inactive: outcome [1] | outcome [2] | outcome [3] | Potency [4] | outcome [5] | Potency [6] | outcome [7] | outcome [8] | outcome [9] | outcome [10]

O=C(CN1CCNCC1)NC1CCCCC1
inactive: outcome [1] | outcome [2] | outcome [3] | Potency [4] | outcome [5] | Potency [6] | outcome [7] | outcome [8] | outcome [9] | outcome [10]

CCOC(=O)CC1(C)OCC(C)O1 (stereo not drawn)
inactive: outcome [1] | outcome [2] | outcome [3] | Potency [4] | outcome [5] | Potency [6] | outcome [7] | outcome [8] | outcome [9]

CC1c2ccccc2CN1NC(=O)c1ccc(Cl)c(S(N)(=O)=O)c1 (stereo not drawn)
inactive: outcome [1] | outcome [2] | outcome [3] | Potency [4] | outcome [5] | Potency [6] | outcome [7] | outcome [8] | outcome [9] | outcome [10]

CC(C)c1ccc(C=O)cc1
inactive: outcome [1] | outcome [2] | outcome [3] | Potency [4] | outcome [5] | Potency [6] | outcome [7] | outcome [8] | outcome [9] | outcome [10]

CC(C)=CCC/C(C)=C/COC=O
inactive: outcome [1] | outcome [2] | outcome [3] | Potency [4] | outcome [5] | Potency [6] | outcome [7] | outcome [8] | outcome [9] | outcome [10]

Nc1nc(-c2ccccc2)c(Br)c(=O)[nH]1
inactive: outcome [1] | outcome [2] | outcome [3] | Potency [4] | outcome [5] | Potency [6] | outcome [7] | outcome [8] | outcome [9] | outcome [10]

CC(C)Nc1ccccc1
inactive: outcome [1] | outcome [2] | outcome [3] | Potency [4] | outcome [5] | Potency [6] | outcome [7] | outcome [8] | outcome [9] | outcome [10]

CC(C)=CCC[C@@](C)(O)[C@H]1CC=C(C)CC1
inactive: outcome [1] | outcome [2] | outcome [3] | Potency [4] | outcome [5] | Potency [6] | outcome [7] | outcome [8] | outcome [9] | outcome [10]

CC(C)CCOC(=O)c1ccccc1
inactive: outcome [1] | outcome [2] | outcome [3] | Potency [4] | outcome [5] | Potency [6] | outcome [7] | outcome [8] | outcome [9] | outcome [10]

C#CCN[C@@H]1CCc2ccccc21
inactive: outcome [1] | outcome [2] | outcome [3] | Potency [4] | outcome [5] | Potency [6] | outcome [7] | outcome [8] | outcome [9] | outcome [10]

Cc1ccccc1C(N)=O
inactive: outcome [1] | outcome [2] | outcome [3] | Potency [4] | outcome [5] | Potency [6] | outcome [7] | outcome [8] | outcome [9] | outcome [10]

c1ccc(-c2nn[nH]n2)cc1
inactive: outcome [1] | outcome [2] | outcome [3] | Potency [4] | outcome [5] | Potency [6] | outcome [7] | outcome [8] | outcome [9] | outcome [10]

CC(C)(C)NC[C@H](O)COc1cccc2c1CCCC2=O
inactive: outcome [1] | outcome [2] | outcome [3] | Potency [4] | outcome [5] | Potency [6] | fluorescence, relative to Rose Bengal [7] -0.105% [at 18.6 µM] | fluorescence, % of fluorescein control [8] 0.0562% [at 18.6 µM] | fluorescence, % of triamterene [9] 0.103% [at 18.6 µM] | fluorescence, % of fluorescent control [10] 0.133% [at 18.6 µM]

COC(=O)c1cccc(Cl)c1
inactive: outcome [1] | outcome [2] | outcome [3] | Potency [4] | outcome [5] | Potency [6] | outcome [7] | outcome [8] | outcome [9]

CCn1cc(C(=O)O)c(=O)c2cnc(N3CCCC3)nc21
inactive: outcome [1] | outcome [2] | outcome [3] | Potency [4] | outcome [5] | Potency [6] | fluorescence, relative to Rose Bengal [7] -0.176% [at 18.6 µM] | fluorescence, % of fluorescein control [8] -0.162% [at 18.6 µM] | fluorescence, % of triamterene [9] 0.0274% [at 18.6 µM]

Cc1cc(C)c(C(=O)O)c(C)c1
inactive: outcome [1] | outcome [2] | outcome [3] | Potency [4] | outcome [5] | Potency [6] | outcome [7] | outcome [8] | outcome [9] | outcome [10]

Cc1ccc(C(C)NC(=O)[C@@H](NC(=O)OC(C)C)C(C)C)cc1 (stereo partly drawn)
inactive: outcome [1] | outcome [2] | outcome [3] | Potency [4] | outcome [5] | Potency [6] | outcome [7] | outcome [8] | outcome [9]
